# Assay results published in ChEMBL document CHEMBL3988442, “University of Dundee, Small-Polar-MMV Screening Library” (2021).
# For some assays here: Entries with a potency or affinity are not part of this list.
# What was measured:
# Design in all cases: scale not given: direction of the effect not stated beside the values
# [1] = target: Protein translocase subunit SecA (Escherichia coli (strain K12)) (UniProt P10408); assay: Assay to Identify E. coli SecA ATPase Inhibitors; format: functional; conditions: 30 µM
# Protein translocase subunit SecA (Escherichia coli (strain K12)), sequence (P10408 whole entry): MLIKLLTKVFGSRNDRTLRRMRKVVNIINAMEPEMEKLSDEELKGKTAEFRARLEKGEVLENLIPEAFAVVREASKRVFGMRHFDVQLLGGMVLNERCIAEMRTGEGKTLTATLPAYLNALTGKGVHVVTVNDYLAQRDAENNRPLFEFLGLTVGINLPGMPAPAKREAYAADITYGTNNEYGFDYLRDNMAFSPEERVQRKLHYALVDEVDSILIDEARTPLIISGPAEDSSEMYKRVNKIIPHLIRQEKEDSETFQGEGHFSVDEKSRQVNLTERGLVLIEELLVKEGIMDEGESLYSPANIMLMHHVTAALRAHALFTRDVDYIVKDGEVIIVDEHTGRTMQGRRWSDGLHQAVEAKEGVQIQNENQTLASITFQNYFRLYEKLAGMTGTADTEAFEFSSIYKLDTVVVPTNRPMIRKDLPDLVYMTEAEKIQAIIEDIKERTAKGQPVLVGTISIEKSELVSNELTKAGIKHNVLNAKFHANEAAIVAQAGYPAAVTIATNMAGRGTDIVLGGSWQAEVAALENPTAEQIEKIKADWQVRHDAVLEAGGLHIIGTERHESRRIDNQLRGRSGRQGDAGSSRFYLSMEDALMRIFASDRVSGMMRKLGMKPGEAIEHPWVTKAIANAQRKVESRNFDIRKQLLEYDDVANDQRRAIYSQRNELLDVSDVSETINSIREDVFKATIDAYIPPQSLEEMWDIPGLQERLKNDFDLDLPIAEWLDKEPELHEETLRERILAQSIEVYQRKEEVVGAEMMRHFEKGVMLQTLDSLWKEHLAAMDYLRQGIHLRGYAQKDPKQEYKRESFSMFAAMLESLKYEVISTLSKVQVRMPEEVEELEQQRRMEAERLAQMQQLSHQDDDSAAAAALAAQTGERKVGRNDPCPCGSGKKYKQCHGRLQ
# [2] = target: T1, Ubiquitin-activating enzyme e1, putative (Leishmania donovani (strain BPK282A1)) (UniProt E9BSI1); assay: Leishmania donovani Ubiquitin Activating Enzyme (LdE1); format: functional; conditions: 30 µM
# T1 sequence (whole entry): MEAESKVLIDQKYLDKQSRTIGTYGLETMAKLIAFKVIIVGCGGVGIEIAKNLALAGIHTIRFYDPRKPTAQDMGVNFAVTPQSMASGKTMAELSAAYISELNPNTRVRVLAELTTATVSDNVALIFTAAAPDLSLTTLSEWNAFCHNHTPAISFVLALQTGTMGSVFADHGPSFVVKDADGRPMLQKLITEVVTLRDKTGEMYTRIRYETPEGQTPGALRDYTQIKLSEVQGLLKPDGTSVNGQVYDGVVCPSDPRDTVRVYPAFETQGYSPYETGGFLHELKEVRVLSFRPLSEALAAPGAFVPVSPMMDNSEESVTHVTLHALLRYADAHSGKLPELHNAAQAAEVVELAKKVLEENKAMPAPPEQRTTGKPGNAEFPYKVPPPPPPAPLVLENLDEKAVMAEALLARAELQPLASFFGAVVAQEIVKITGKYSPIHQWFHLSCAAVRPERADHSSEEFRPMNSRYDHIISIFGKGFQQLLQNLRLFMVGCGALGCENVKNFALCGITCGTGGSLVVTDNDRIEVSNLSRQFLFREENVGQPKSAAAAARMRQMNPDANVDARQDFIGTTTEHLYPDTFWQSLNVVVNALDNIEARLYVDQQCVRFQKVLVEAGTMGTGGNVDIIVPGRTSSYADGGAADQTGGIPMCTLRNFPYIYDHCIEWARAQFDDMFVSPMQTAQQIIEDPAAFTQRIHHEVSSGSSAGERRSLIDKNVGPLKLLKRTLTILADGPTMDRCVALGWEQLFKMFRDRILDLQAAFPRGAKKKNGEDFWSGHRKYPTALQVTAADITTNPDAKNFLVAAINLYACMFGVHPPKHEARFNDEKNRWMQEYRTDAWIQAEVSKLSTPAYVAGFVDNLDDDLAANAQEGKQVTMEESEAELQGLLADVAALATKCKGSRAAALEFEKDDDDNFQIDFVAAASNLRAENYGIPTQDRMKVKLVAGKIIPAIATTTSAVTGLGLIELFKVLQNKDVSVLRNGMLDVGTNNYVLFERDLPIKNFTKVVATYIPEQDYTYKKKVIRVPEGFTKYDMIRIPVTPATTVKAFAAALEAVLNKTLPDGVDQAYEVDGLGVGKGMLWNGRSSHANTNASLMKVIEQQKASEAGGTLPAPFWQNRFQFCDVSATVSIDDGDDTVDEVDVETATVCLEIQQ
# [3] = target: AMP-activated protein kinase, AMPK (Homo sapiens) (UniProt P54646+O43741+P54619+Q9UGJ0+Q9Y478+Q13131+Q9UGI9); assay: AMP-dependent Kinase enzyme assay. An in vitro enzyme assay that detects ADP turnover that is directly proportional to AMPK activity. This uses naive AMPK that is activated during the assay with MK-8722; format: functional; conditions: 30 µM
# [4] = target: Sialic acid-binding Ig-like lectin 9 (Homo sapiens) (UniProt Q9Y336); assay: Hs-Siglec9 ALPHAscreen SOP 20170721; conditions: 10 µM
# Sialic acid-binding Ig-like lectin 9 (Homo sapiens), sequence (Q9Y336 whole entry): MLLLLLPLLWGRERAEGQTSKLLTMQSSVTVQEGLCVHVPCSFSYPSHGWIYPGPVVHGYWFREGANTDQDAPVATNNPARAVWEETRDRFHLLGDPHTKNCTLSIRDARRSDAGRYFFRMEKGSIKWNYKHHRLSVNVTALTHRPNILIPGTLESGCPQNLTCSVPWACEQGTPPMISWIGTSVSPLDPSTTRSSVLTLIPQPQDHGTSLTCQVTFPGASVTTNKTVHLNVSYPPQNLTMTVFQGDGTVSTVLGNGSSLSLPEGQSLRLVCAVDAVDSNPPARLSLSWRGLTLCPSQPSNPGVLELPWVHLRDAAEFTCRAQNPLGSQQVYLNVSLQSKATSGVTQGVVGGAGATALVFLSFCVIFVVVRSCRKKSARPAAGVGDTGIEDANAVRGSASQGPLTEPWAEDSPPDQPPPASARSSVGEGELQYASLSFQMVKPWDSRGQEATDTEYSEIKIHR
# Trypanosoma cruzi = assay: Trypanosoma cruzi phosphomannomutase and mannose-1-phosphate guanylyltransferase assay; format: functional; conditions: 10 µM
# [5] = target: T2, Arginase-2, mitochondrial (Homo sapiens) (UniProt P78540); assay: in vitro enzyme assay to detect the production of urea directly proportional to the activity of Arginase II; format: functional; conditions: 33.3 µM; also: in the data most compounds retested in dose-response had high values
# T2 sequence (whole entry): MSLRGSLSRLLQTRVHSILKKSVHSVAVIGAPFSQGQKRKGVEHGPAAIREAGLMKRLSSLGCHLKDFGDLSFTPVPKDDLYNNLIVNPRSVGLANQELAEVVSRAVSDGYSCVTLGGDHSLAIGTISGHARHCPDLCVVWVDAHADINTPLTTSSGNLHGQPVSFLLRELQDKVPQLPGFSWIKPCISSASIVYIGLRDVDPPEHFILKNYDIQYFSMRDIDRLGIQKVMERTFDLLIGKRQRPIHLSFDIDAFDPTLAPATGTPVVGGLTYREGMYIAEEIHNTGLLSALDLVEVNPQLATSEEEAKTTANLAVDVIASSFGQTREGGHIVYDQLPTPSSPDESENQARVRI
# [6] = target: T3, Proteasome subunit beta (Trypanosoma cruzi) (UniProt O96673); assay: Trypanosoma cruzi proteasome chymotrypsin-like activity (TcProtChymo) assay.; also: in the data most compounds retested in dose-response had high values; format: functional; conditions: 9.37 µM
# T3 sequence (whole entry): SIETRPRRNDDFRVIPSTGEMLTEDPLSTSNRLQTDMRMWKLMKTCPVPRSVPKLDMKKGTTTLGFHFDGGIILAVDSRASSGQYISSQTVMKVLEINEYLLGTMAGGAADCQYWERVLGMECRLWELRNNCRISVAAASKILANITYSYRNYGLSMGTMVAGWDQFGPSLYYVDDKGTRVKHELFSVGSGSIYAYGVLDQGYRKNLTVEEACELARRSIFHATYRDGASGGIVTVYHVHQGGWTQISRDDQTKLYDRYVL
# Homo sapiens = organism: Homo sapiens; assay: To identify inhibition of the IFN signalling (Jak-Stat) pathway via expression of an eGFP reporter gene under the control of an IFN-stimulated response element (ISRE) containing MxA promoter.; format: functional; conditions: 30 µM
# [7] = target: T4, Tyrosyl-tRNA synthetase, putative (Trypanosoma cruzi (strain CL Brener)) (UniProt Q4DSP6); assay: Trypanosoma cruzi tyrosyl tRNA synthetase (TcYRS) _High Tyrosine SOP; format: functional; conditions: 30 µM; also: in the data most compounds retested in dose-response had high values
# T4 sequence (whole entry): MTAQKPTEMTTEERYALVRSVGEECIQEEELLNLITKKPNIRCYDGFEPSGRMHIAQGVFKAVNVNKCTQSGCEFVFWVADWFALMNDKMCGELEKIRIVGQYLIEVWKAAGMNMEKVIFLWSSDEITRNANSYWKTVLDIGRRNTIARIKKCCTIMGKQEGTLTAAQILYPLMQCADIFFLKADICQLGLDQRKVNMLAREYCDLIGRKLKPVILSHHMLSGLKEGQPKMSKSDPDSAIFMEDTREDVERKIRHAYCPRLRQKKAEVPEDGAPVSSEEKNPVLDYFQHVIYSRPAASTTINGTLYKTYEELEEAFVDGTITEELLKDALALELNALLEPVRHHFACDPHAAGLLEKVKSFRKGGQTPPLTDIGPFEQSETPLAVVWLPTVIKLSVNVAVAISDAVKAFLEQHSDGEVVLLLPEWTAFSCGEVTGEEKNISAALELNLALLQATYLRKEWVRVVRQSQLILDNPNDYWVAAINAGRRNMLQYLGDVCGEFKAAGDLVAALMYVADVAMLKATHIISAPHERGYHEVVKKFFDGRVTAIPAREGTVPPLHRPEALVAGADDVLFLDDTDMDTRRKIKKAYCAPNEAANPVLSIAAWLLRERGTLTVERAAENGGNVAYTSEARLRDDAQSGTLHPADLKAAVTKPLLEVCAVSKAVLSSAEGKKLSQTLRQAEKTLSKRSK
# [8] = target: T4, Tyrosyl-tRNA synthetase, putative (Trypanosoma cruzi (strain CL Brener)); assay: Trypanosoma cruzi tyrosyl tRNA synthetase (TcYRS) SOP; format: functional; conditions: 30 µM
# [9] = target: Chromo domain-containing protein 1 (Saccharomyces cerevisiae (strain ATCC 204508 / S288c) (Baker's yeast)) (UniProt P32657); assay: ScCHD-1 Enzyme Inhibition Assay; format: functional; conditions: 30 µM; also: in the data most compounds retested in dose-response had high values
# Chromo domain-containing protein 1 (Saccharomyces cerevisiae (strain ATCC 204508 / S288c) (Baker's yeast)), sequence (P32657 whole entry, the tested form may be a part): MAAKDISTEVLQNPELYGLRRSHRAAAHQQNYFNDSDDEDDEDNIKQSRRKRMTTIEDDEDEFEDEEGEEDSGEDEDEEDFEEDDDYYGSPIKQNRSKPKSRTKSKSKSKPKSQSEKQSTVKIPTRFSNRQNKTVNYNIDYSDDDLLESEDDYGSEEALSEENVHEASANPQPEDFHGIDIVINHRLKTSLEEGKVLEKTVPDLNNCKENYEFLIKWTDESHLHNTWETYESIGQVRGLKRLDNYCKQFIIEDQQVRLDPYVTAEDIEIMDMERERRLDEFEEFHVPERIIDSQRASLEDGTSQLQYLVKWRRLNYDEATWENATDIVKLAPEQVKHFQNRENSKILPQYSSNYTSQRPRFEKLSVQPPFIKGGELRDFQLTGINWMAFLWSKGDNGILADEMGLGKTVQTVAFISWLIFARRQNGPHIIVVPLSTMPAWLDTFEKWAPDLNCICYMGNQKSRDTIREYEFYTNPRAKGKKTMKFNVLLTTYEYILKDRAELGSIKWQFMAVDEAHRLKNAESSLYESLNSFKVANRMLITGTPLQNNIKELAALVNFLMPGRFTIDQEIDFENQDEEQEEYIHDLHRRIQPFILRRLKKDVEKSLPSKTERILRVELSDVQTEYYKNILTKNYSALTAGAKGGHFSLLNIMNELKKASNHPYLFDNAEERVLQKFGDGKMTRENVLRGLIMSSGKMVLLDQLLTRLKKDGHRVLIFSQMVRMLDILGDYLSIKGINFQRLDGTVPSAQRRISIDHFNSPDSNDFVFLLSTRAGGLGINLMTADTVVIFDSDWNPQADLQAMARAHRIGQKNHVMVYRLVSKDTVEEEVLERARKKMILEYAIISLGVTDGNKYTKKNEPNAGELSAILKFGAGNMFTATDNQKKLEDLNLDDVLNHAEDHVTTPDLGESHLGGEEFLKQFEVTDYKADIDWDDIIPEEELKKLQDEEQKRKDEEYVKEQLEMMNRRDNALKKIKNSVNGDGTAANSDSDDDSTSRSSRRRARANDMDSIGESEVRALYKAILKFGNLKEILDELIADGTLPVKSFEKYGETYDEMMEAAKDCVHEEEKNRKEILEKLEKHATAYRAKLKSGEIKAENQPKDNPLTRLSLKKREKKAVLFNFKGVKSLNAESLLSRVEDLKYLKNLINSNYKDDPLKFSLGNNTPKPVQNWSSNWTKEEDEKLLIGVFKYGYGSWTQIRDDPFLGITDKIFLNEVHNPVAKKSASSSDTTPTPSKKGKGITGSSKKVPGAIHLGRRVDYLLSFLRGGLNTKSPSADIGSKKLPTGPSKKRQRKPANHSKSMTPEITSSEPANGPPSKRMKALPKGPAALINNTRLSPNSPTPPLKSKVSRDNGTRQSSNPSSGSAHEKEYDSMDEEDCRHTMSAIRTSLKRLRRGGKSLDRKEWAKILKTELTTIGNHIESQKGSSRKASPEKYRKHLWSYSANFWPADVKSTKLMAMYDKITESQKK
Structure (SMILES),Percent Effect [1] [%],Percent Effect [2] [%],Percent Effect [3] [%],Percent Effect [4] [%],Percent Effect (Trypanosoma cruzi) [%],Percent Effect [5] [%],Percent Effect [6] [%],Percent Effect (Homo sapiens) [%],Percent Effect [7] [%],Percent Effect [8] [%],Percent Effect [9] [%]
CCn1cc(NC(=O)NCC(C)O)cn1 (configuration not stated),-0.762,17.7,-8.6,-3.54,-0.85,4.18,5.65,1.36,8.37,-24.1,-7.2
Cn1nc(CNC(=O)C2CC2)cc1C1CC1,-5.14,18.2,3.71,7.61,2.27,-4.52,4,6.02,0,11.5,-7.39
CN(C)S(=O)(=O)N1CCN(c2nccc(C(F)(F)F)n2)CC1,-2.09,5.48,8.09,4.91,7.64,0.909,10.5,9.93,5.38,12.5,-3.75
Cc1ncsc1C(=O)NCCn1nc2ccccn2c1=O,-2.94,13.5,0.246,-6.32,-3.44,2.03,2.51,13.6,8.91,15.8,-7.12
Cc1ccc(CCC(=O)N(C)CCN2CCOCC2)c(C)c1,-0.772,-5.26,4.45,4.55,-0.487,-7.1,17,-17.1,6.38,5.2,4.92
O=C(CCCn1cncn1)NC1(c2ccccc2)CCC1,-7.52,7.79,1.86,8.16,-6,-11,13.6,15.5,3.23,11.1,-1
O=C(c1ccc(N2CCCC2)nn1)N1CCCC(n2cccn2)C1 (configuration not stated),-6.6,10.5,-3,-5.01,-6.44,5.4,5.33,-4.4,4.43,3.7,1.12
Cc1ncccc1NC(=O)[C@H]1C[C@@H]2CCN(Cc3nccs3)C[C@@H]2O1,0.0943,10.8,6.53,-5.38,0.293,2.23,24.4,1.37,7.57,17.9,-3.63
Cc1cc(=O)n(CC(=O)NCCC(C)C)c(-c2cccc(Cl)c2)n1,-6.74,2.6,3.52,10.7,2.85,-9.65,6.49,2.45,6.45,13.6,5.24
CCc1n[nH]c(C2CN(C(=O)c3cnc(C)s3)CCO2)n1 (configuration not stated),-5.53,12.7,-5.15,12.5,5,-1.9,-3.03,-0.688,3.45,8.86,-5.66
Cc1c[nH]cc1C(=O)N1CCN(Cc2nc(C(C)C)no2)CC1,-5.12,8.11,-5.14,9.52,-3.81,-2.77,-3.05,17.2,2.97,11,1.56
COCC(=O)N1CCC(c2noc3nc(C)cc(C(F)(F)F)c23)CC1,-6.46,4.05,9.11,-5.57,-2.37,-7.66,13.9,21.4,-2.15,-1.3,-1.78
CNC(=O)[C@@]12CCCN(c3ncccn3)[C@@H]1CN(C(=O)NC(C)C)C2,-0.175,20.8,3.44,-13.2,-0.296,1.94,16.5,12.8,-6.35,14.1,-12.4
O=C(NCC(F)(F)F)NC1CCCc2c1cnn2CCO (configuration not stated),-4.5,16,-9.15,18.8,5.36,12.5,12.4,7.67,2.73,16.1,105
Cc1nc2n(n1)CC(Nc1cc(C(F)(F)F)nc3ncnn13)CC2 (configuration not stated),-4.34,5.48,10.2,-0.512,5.49,-0.909,11.4,-14.4,2.15,17.5,-3.28
Cc1noc([C@@H]2C[C@H]3OCC[C@H]3N(S(C)(=O)=O)C2)n1,-1.89,11,-9.13,8.3,4.37,-1.6,9.5,1.34,6.25,8.64,-4.65
CCC(=O)N1CCc2[nH]cnc2C12CCN(C(=O)c1snnc1C)CC2,-0.279,5.33,-6.44,8.1,0.876,10.9,13.8,23.3,0.546,13.6,-1.51
O=C(NCc1ccco1)c1nn(C2CCS(=O)(=O)C2)c2c1CCCC2 (configuration not stated),-5.41,21.1,7.28,5.73,3.02,-3.55,13.1,4.09,0,5.2,-0.898
O=C(CCc1cc2n(n1)CCCN(C(=O)c1cccnc1)C2)NC1CC1,-2.13,4.17,-1.68,-4.93,-3.21,-2.21,10.7,4.24,0,7.69,-2.05
Clc1ccccc1C1(c2ccnc(-c3ncccn3)n2)CCNCC1,-3.79,7.79,1.81,8.56,-3.64,-2.76,7.49,-17.8,6.45,18.5,-0.785
CN1CCN(C(=O)c2cncc(CC3CCCN(C)C3)c2)CC1 (configuration not stated),-3.41,9.46,5.47,12,-8.3,-7.66,12,15.9,1.07,1.3,-9.97
O=C(CNCCn1cccn1)NCC1(c2ccccc2)CC1,-0.0759,-2.6,8.25,8.53,1.27,1.47,-3.96,7.94,3.81,7.06,-6.43
